Sampled rows, rich in hits. Any-hit rate of the full collection: about 2.8%.
IP6K1 inhibitor – blocks human inositol hexakisphosphate kinase 1; 140,000 tested, 0.81% active; activity change, % (series mostly up to about 58 µM); IP6K1 kinase, ADP-Glo luminescence, 2 h; stronger effect = lower value; in the data active = activity change below about -25%; also: % is scaled to controls: 0 for no effect and ±100 for the full control effect
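ADP-Glo luminescence measures ADP made by human IP6K1 during a 2 h RT reaction with ATP/IP6 (mix at 1.3 mM/130 uM); top library doses 57.5 and 19.1 uM final.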
KDM5B inh – KDM5B demethylase inhibition; 220,000 tested, 2.6% active; Potency, µM (highest dose often 57.7 µM), hits mostly inhibitors; KDM5B demethylase, FDH-coupled NADH fluorescence (FDH is formaldehyde dehydrogenase); Q9UGL1; also: potency is read from the fitted curve at half-maximal effect; 0% is about no effect; nearly all actives have a fitted effect of over 70% in size
Target sequence (Q9UGL1 whole entry, looked up): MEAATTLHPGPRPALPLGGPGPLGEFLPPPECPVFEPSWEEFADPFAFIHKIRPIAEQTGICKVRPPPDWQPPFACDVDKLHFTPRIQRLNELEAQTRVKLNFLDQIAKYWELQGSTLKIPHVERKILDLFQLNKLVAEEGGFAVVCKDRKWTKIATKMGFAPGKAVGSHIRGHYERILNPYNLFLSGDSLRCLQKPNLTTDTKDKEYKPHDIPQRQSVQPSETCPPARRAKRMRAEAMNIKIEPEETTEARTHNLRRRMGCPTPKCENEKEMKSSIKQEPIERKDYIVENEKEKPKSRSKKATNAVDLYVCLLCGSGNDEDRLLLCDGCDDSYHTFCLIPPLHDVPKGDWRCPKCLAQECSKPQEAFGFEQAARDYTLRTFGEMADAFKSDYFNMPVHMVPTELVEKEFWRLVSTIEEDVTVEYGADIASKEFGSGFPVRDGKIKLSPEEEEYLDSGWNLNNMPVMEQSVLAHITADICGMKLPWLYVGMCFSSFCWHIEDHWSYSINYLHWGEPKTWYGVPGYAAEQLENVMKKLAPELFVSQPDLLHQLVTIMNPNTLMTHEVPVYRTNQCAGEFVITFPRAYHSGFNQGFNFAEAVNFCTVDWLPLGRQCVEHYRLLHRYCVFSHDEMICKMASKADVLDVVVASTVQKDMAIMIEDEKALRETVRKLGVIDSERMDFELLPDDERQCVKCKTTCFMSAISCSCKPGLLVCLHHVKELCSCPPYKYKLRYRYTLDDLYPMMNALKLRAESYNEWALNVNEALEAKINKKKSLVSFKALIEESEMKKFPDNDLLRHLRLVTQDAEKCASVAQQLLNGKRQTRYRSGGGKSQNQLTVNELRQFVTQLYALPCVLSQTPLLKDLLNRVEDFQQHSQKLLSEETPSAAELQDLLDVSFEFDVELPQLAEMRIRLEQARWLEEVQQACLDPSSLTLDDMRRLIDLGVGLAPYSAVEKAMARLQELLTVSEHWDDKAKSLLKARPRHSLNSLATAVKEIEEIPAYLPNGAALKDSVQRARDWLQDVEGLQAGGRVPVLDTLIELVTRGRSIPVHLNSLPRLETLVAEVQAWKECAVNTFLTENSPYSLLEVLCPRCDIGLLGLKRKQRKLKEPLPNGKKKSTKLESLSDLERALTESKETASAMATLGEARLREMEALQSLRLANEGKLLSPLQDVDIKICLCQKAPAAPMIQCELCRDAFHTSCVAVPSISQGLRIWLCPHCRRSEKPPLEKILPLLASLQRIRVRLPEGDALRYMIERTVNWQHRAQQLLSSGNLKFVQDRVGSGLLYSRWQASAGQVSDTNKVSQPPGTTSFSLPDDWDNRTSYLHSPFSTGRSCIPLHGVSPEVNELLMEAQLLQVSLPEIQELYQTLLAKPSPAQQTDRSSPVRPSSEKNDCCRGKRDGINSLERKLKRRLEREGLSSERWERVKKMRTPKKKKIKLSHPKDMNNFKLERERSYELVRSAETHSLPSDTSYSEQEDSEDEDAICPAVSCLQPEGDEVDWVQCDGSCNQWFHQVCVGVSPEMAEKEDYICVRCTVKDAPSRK
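Measured: NADH fluorescence change, 30 min, RT. System: KDM5BΔAP 200 nM final, H3K4me3 peptide, α-KG, Fe(II), ascorbate, NAD⁺ plus FDH, pH 7.5 HEPES. Compounds: titrated, 10 min pre-incubation with enzyme.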
IP6K1 inh cnf – confirmation of human IP6K1 inhibitors | shares compounds with IP6K1 inhibitor | recombinant IP6K1 kinase, ADP-Glo luminescence, 2 h | Potency, µM (top dose mostly 49 µM), inactives show at the highest dose activity change, negative = inhibition, most hits filed as inhibitors | 1,200 tested, 13% active | AID 1645852; also: potency is read from the fitted curve at half-maximal effect; % is scaled to controls: 0 for no effect and ±100 for the full control effect; nearly all actives have a fitted effect of over 65% in size
Numbers without * were called inactive. Unless noted, calls follow the shape of the dose curve; as a rule, active = well fitted inhibition curve with a large enough effect; inconclusive = small, poorly fitted or top-dose-only effect; inactive = no such curve, though single readings can be large or run the other way.

For COCCn1c(C)cc(C(=O)NC2CCc3nnc(C)n3CC2)c1C (centres undefined) the results were IP6K1 inhibitor 9.0 and KDM5B inh inactive.
`O=C(CCn1cccn1)N1C[C@H](c2cccc(F)c2F)[C@@H]2[C@H]1C1CCN2CC1` gave IP6K1 inhibitor -32.7*, KDM5B inh inactive and IP6K1 inh cnf -5.7%.
For O=C(c1ccc(F)cc1)N1C[C@@H]2C[C@H](C1)c1c(-c3cncnc3)ccc(=O)n1C2 the results were IP6K1 inhibitor 12.6 and KDM5B inh inactive.
Screening Cc1cccc(NC(=O)N[C@H]2CN(C)c3ccccc3C(c3ccccc3)=N2)c1 returned IP6K1 inhibitor 3.9.
For COc1cc2c(cc1OC1CCCC1)NC(=O)C21CCN(c2cnccn2)CC1 the results were IP6K1 inhibitor -30.2*, KDM5B inh inconclusive and IP6K1 inh cnf -19.2%.
Screening Cc1ccc2c(c1)C(SCC(=O)Nc1ccccc1C(=O)O)c1ccccc1O2 (centres undefined) returned KDM5B inh inactive.
`N#Cc1cn([C@@H]2O[C@H](CO)[C@H](O)[C@@H]2O)c2ncnc(N)c12` gave IP6K1 inhibitor -27.2* and IP6K1 inh cnf 10.3µM*.
Screening CCCCOC(=O)N1C[C@H](C(=O)OCC)[C@H]2c3ccccc3NC(=O)[C@]21C returned IP6K1 inhibitor 6.9.
For CCOC(=O)[C@H]1CN(C(=O)OCC(C)(C)C)[C@]2(C)C(=O)N(CC3CC3)c3ccccc3[C@H]12 the results were IP6K1 inhibitor -12.2.
Screening Fc1cc(F)c2c(c1)[C@H]1C=CC[C@H]1C(c1cccnc1)N2 (some centres undefined) returned IP6K1 inhibitor -5.1.
COc1cc2c(cc1OCc1ccccc1)N([S+](=O)([O-])c1cccc3cccnc13)CC21CCN(C)CC1 was read as IP6K1 inhibitor -5.7 and KDM5B inh inactive.
CCN1CCN(C(=O)Cc2ccc(Nc3ncc(F)c(Nc4ccc(C(=O)Nc5ccccc5Cl)cc4)n3)cc2)CC1 was read as IP6K1 inhibitor -32.9* and IP6K1 inh cnf inconclusive.
Screening CN1CCN(C(=O)Cc2c[nH]c3ncc(-c4ccccc4Oc4ccccc4)cc23)CC1 returned IP6K1 inhibitor -27.7*, KDM5B inh 39.8µM* and IP6K1 inh cnf 4.6%.
`CN(C)[C@@H]1C(=O)C(C(N)=O)=C(O)[C@@]2(O)C(=O)C3=C(O)c4c(O)cccc4[C@@](C)(O)[C@H]3C[C@@H]12` gave IP6K1 inhibitor -74.6* and IP6K1 inh cnf 0.5%.
For Cc1sc2c(c1C)C(c1ccc(Cl)cc1)=NC(CC(=O)OC(C)(C)C)c1nnc(C)n1-2 (centres undefined) the results were IP6K1 inhibitor -10.6.
`Clc1ccc(-c2ccc(CNC3CN4CCC3CC4)o2)c(Cl)c1` (centres undefined) gave KDM5B inh inactive.
For CCOC(=O)[C@H]1CN(C(=O)c2cccs2)[C@]2(C)C(=O)N(CC3CC3)c3ccccc3[C@H]12 the results were IP6K1 inhibitor 15.9.
`CCOC(=O)[C@H]1CN(C(=O)NCc2ccccc2)[C@]2(C)C(=O)N(CCOC)c3ccccc3[C@H]12` gave IP6K1 inhibitor 14.3.
For CCCCCn1cc(C(=O)c2cccc3ccccc23)c2ccccc21 the results were IP6K1 inhibitor 12.2.
Screening COc1cc2c(cc1OC1CCCC1)NC(=O)C21CCN(c2nc(C)cc(C)n2)CC1 returned IP6K1 inhibitor -17.9 and KDM5B inh inconclusive.
`COc1cc2c(cc1OCC1CC1)NC(=O)C21CCN(C(=O)c2cccc(C#N)c2)CC1` gave IP6K1 inhibitor -26.8*, KDM5B inh inactive and IP6K1 inh cnf 1.2%.
N#CCC1CN2CCC1C(c1ccccc1)C2 (centres undefined) was read as KDM5B inh inactive.
`Cc1[nH]c2ccc(Cl)cc2c1CCN(C)C` gave IP6K1 inhibitor 10.7.
Screening O=C(Nc1ccc(Br)cc1)c1cc(Br)cc(Br)c1O returned IP6K1 inhibitor -39.7* and IP6K1 inh cnf 23.1µM*.
For CCOc1ccc(CN(CCc2ccc3c(c2)OCO3)Cc2cccc(OC)c2)cc1 the results were IP6K1 inhibitor -31.2*, KDM5B inh inconclusive and IP6K1 inh cnf -14.4%.
CN(C)CCCN1CCC(=O)C2CCCCC21 (centres undefined) was read as KDM5B inh inactive.
O=C(Nc1ccc(Br)cc1C(=O)c1ccccc1)c1ccccc1 was read as IP6K1 inhibitor -7.6 and KDM5B inh inactive.
`CCCN1CC[C@@H](CO)N(C)c2nc(C)ccc2C1` gave IP6K1 inhibitor 24.7 and KDM5B inh inconclusive.
For COc1cc2c(cc1OCc1ccccc1)NC(=O)C21CCN(c2cnccn2)CC1 the results were IP6K1 inhibitor -28.9*, KDM5B inh 31.6µM* and IP6K1 inh cnf inconclusive.
CC(Cc1ccco1)NCc1cc2ccccc2o1 (centres undefined) was read as KDM5B inh inactive.
Screening C[C@@H]1C[C@@H](O)[C@]2(O)O[C@@H]3C[C@@]4(C=O)C(CC[C@@H]5C4CC[C@]4(C)[C@@](O)(C6=CC(=O)OC6)CC[C@]54O)C[C@H]3OC2O1 (some centres undefined) returned IP6K1 inhibitor 5.0.
Screening CN1CCN(C(=O)Cc2c[nH]c3ncc(-c4cccc(OC(F)(F)F)c4)cc23)CC1 returned IP6K1 inhibitor -53.1*, KDM5B inh 35.5µM* and IP6K1 inh cnf inconclusive.
For Cc1ccc2c(n1)N(C)[C@H](CO)CCN(CC(C)(C)C)C2 the results were IP6K1 inhibitor 31.6 and KDM5B inh inconclusive.
Screening COC(=O)N1CCN(C(=O)Cc2ccc(Cl)c(Cl)c2)[C@@H](CN2CCCC2)C1 returned IP6K1 inhibitor 8.0.
Screening Cc1cc(SCc2sc(-c3ccc(C(F)(F)F)c(F)c3)nc2C)ccc1OCC(=O)O returned IP6K1 inhibitor -29.9* and IP6K1 inh cnf inconclusive.
`CC[C@H]1CN2CC[C@H]1C[C@@H]2CNC(=O)Nc1ccc(Oc2ccccc2)cc1` gave IP6K1 inhibitor -2.8 and KDM5B inh inconclusive.
